The record followed here is PubChem BioAssay (NCATS).

Where “and” joins values, the source holds several entries; their conditions need not be identical. Equal values may be shown once. Records with an inconclusive call do not appear. Some compounds were tested as several samples or in several runs, with calls that do not always agree. Calls of active or inactive are those of the source. Calls come from the whole dose curve; as a rule, active = well fitted curve in the direction sought with a large enough effect; inconclusive = small, poorly fitted or top-dose-only effect, or another doubt; inactive = no such curve, though single readings can be large; an effect the other way counts as inactive or inconclusive.

One assay deals with Es-2. The experiment in a line: Primary qHTS to identify gynecologic anti-cancer compounds using libraries of approved drugs and bioactive compounds (AID 1345084). Note: nearly all actives have a fitted effect of over 55% in size. The note with it: Gynecologic cancer cell panel viability, ATPlite luminescence, 48 h; series mostly up to 57.5 µM. The gist of the method: (§1)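 Five-point cytotoxicity, 48 h drug exposure at 37 C, 5% CO2, on cells seeded 16 h beforehand. ATP content read by ATPlite luminescence.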
In general terms: Quantitative high-throughput screening tests each substance at several concentrations.

For another assay, the system named is HeLa. The assay is described as above. The note with it: Gynecologic cancer cell panel viability, ATPlite luminescence, 48 h; series mostly up to 57.5 µM. The procedure, abridged:
as §1
On the technique in general: Cellular ATP, detected with luciferase, serves as a proxy for viable cell number.

Another assay relates to Hek293T. Described as above. The note with it: Gynecologic cancer cell panel viability, ATPlite luminescence, 48 h, control line for the selectivity index; series mostly up to 57.5 µM. The procedure, abridged: as §1
The next assay concerns JEG-3. The description is as above. The following applies: Gynecologic cancer cell panel viability, ATPlite luminescence, 48 h; series mostly up to 57.5 µM. The gist of the method: as §1
The subject of a further assay is OV90. Described as above. The following applies: Gynecologic cancer cell panel viability, ATPlite luminescence, 48 h; series mostly up to 57.5 µM. The procedure, abridged:
as §1

The test system of another assay is PA-1. Described as above. The following applies: Gynecologic cancer cell panel viability, ATPlite luminescence, 48 h; series mostly up to 57.5 µM. The procedure, abridged: as §1
For another assay, the system named is SKOV3. The description is as above. The note with it: Gynecologic cancer cell panel viability, ATPlite luminescence, 48 h; series mostly up to 57.5 µM. The gist of the method:
as §1

The subject of another assay is Tov-21-G. The description is as above. The note with it: Gynecologic cancer cell panel viability, ATPlite luminescence, 48 h; series mostly up to 57.5 µM. The gist of the method: as §1
The next assay relates to Tov112D. Described as above. The note with it: Gynecologic cancer cell panel viability, ATPlite luminescence, 48 h; series mostly up to 57.5 µM. The procedure, abridged:
as §1

Assay [1] can be described thus: Drug repurposing screens with cells derived from glioblastoma tumor samples (AID 1345199). Note: nearly all actives have a fitted effect of over 40% in size. The note with it: GBM patient neurospheres viability, ATP luminescence, 48 h. The gist of the method:
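Four patient lines of CD133+ GBM neurospheres were screened at several concentrations; hits were retested in those lines plus three slower-growing GBM lines, using 48-hour treatment and ATP-based viability.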

Where [2] appears, read: at 45.9 µM (top of the series), tumour line B.
Where [3] appears, read: at 45.9 µM (top of the series), tumour line D.
[4] abbreviates: at 46 µM (top of the series), tumour line A.
[5] abbreviates: at 46.1 µM (top of the series), tumour line C.
Where [6] appears, read: at 20 µM (top of the series), tumour line C.
[7] abbreviates: at 21.2 µM (top of the series), tumour line B.
% is set by controls: 0 for no effect and ±100 for the full control effect; potency is the fitted concentration of half-maximal effect.

In the case of `CC1=C(C(=O)OC(C)C)C(c2cccc([N+](=O)[O-])c2)C(C(=O)OC2CN(C(c3ccccc3)c3ccccc3)C2)=C(N)N1` (configuration not stated), the Potency entry in the assay on Es-2, with HeLa, with Hek293T, in the assay on JEG-3, in the assay on OV90 and with PA-1 was “inactive” throughout. In addition, the Potency entry with SKOV3, in the assay with Tov-21-G and in the assay with Tov112D was “inactive” each time.
Turning to `CCCCCCCCCCCCCCNCCO`, the Potency entry in the assay with Es-2, in the assay with HeLa, with Hek293T, in the assay on JEG-3, in the assay on OV90 and in the assay on PA-1 was “inactive” in each case. The Potency entry in the assay with SKOV3, in the assay with Tov-21-G and with Tov112D was “inactive” each time.
On to `CN=C(NC#N)Nc1ccc(C2=NNC(=O)CC2C)cc1` (configuration not stated), for which the Potency entry with Es-2, in the assay with HeLa, with Hek293T, with JEG-3, with OV90 and in the assay on PA-1 was “inactive” each time. Also, the Potency entry in the assay with SKOV3, in the assay on Tov-21-G and in the assay on Tov112D was “inactive” in each case. Moreover, the activity, negative = cell killing was -9.56% (inactive) in assay [1] (setting [2]), 17.5% (inactive) in [1] (setting [3]), -26.1% (inactive) in assay [1] (setting [4]) and -22.3% (inactive) in assay [1] (setting [5]).
In the case of `C=C1C(=C/C=C2\CCC[C@]3(C)[C@@H]([C@H](C)/C=C/[C@@H](O)C4CC4)CC[C@@H]23)C[C@@H](O)C[C@@H]1O`, the Potency entry in the assay on Es-2, in the assay with HeLa, with Hek293T, in the assay on JEG-3, with OV90 and in the assay with PA-1 was “inactive” in each case. In addition, the Potency entry with SKOV3, in the assay on Tov-21-G and in the assay with Tov112D was “inactive” in each case.
`CN(C)CCCOc1nn(Cc2ccccc2)c2ccccc12`: the Potency entry in the assay with Es-2, in the assay on HeLa, in the assay with Hek293T, in the assay on JEG-3 and in the assay on Tov112D was “inactive” each time. The Potency in the assay on OV90 was 14.1 µM (active) and inactive; with PA-1, 31.6 µM (active) and inactive; in the assay with SKOV3, 22.4 µM (active) and inactive; in the assay with Tov-21-G it was 31.6 µM (active) and inactive; in assay [1] (tumour line A) it was 1.58 µM (active); in assay [1] (tumour line D) it was 7.08 µM (active). Moreover, in assay [1] (setting [6]), the activity, negative = cell killing is -16.8% (inactive).
As to `O=C(OCC(O)CO)c1ccccc1Nc1ccnc2cc(Cl)ccc12` (configuration not stated), the Potency result with Es-2, in the assay on HeLa, in the assay with Hek293T, in the assay on JEG-3, in the assay with OV90 and in the assay with PA-1 was “inactive” in each case. Moreover, the Potency entry in the assay on SKOV3, in the assay with Tov-21-G and with Tov112D was “inactive” each time. For the same compound, the activity, negative = cell killing in assay [1] (setting [6]) is 1.49% (inactive); in assay [1] (setting [7]), -17% (inactive).
Consider `CN(C)CCOc1ccccc1Cc1ccccc1`, for which the Potency result in the assay with Es-2, in the assay on HeLa, in the assay on Hek293T, in the assay with JEG-3, with OV90 and in the assay with PA-1 was “inactive” in each case. Also, the Potency entry in the assay with SKOV3, in the assay with Tov-21-G and in the assay on Tov112D was “inactive” in each case. The results for the activity, negative = cell killing in assay [1] (setting [2]), in [1] (setting [3]) and in [1] (setting [5]) were -0.223% (inactive), -22.7% (inactive) and -17.3% (inactive), respectively.
In the case of `N[C@H](Cc1c[nH]c2ccccc12)C(=O)O`, the Potency result with Es-2, with HeLa, in the assay with Hek293T, with JEG-3, in the assay on OV90 and in the assay with PA-1 was “inactive” in each case. Also, the Potency result in the assay with SKOV3, in the assay with Tov-21-G and with Tov112D was “inactive” throughout. The activity, negative = cell killing in assay [1] (setting [4]) is 21.7% (inactive); in assay [1] (setting [5]), 0.799% (inactive). The Potency in [1] (tumour line B) is 35.5 µM (active).
On to `NCCC(O)(P(=O)(O)O)P(=O)(O)O`, for which the Potency entry with Es-2, in the assay with HeLa, in the assay with Hek293T, in the assay with JEG-3, in the assay with OV90 and in the assay on PA-1 was “inactive” throughout. Further, the Potency result in the assay with SKOV3, in the assay on Tov-21-G and with Tov112D was “inactive” throughout. The activity, negative = cell killing is -6.03% (inactive) in assay [1] (setting [2]), -13.5% (inactive) in assay [1] (setting [3]), -19.5% (inactive) in assay [1] (setting [4]) and -12.2% (inactive) in [1] (setting [5]).
Take `Cc1ncc(CSSCc2cnc(C)c(O)c2CO)c(CO)c1O`: the Potency entry in the assay with Es-2, in the assay with HeLa, in the assay with Hek293T, in the assay with JEG-3, in the assay with OV90 and in the assay on PA-1 was “inactive” each time. The Potency entry in the assay with SKOV3, in the assay with Tov-21-G and in the assay on Tov112D was “inactive” throughout. In addition, the figures for the activity, negative = cell killing in assay [1] (setting [2]), in assay [1] (setting [3]) and in [1] (setting [5]) were -0.0133% (inactive), -10.6% (inactive) and 3.55% (inactive), respectively.
As to `O=C(OCCOCCO)c1ccccc1Nc1cccc(C(F)(F)F)c1`, the Potency entry with Es-2, with HeLa, in the assay with Hek293T, in the assay with JEG-3, in the assay on OV90 and in the assay with PA-1 was “inactive” throughout. Moreover, the Potency entry with SKOV3, with Tov-21-G and with Tov112D was “inactive” each time. The activity, negative = cell killing in [1] (setting [6]) is -19.4% (inactive); in assay [1] (setting [7]) it was 0.602% (inactive); in assay [1] (at 21.2 µM (top of the series), tumour line D), -4.96% (inactive).
On to `Cc1ccc(C(=O)C(C)CN2CCCCC2)cc1` (configuration not stated), for which the Potency result in the assay with Es-2, in the assay on HeLa, in the assay with Hek293T, in the assay with JEG-3, in the assay with OV90 and in the assay with PA-1 was “inactive” in each case. Also, the Potency entry in the assay on SKOV3, in the assay on Tov-21-G and with Tov112D was “inactive” throughout. The activity, negative = cell killing is -5.6% (inactive) and -9.58% (inactive) in assay [1] (setting [2]); -3.01% (inactive) and -24.6% (inactive) in [1] (setting [3]); 4.06% (inactive) and 1.53% (inactive) in [1] (setting [5]).
As to `O=C(Nc1ccc(Cl)c(Cl)c1)C1CC1`, the Potency result with Es-2, in the assay on HeLa, in the assay on Hek293T, in the assay with JEG-3, with OV90 and in the assay on PA-1 was “inactive” each time. Further, the Potency result in the assay on SKOV3, with Tov-21-G and in the assay on Tov112D was “inactive” throughout. Besides, the activity, negative = cell killing in [1] (setting [2]) is -26.9% (inactive). Moreover, the Potency is 28.2 µM (active) in assay [1] (tumour line A), 23.1 µM (active) in assay [1] (tumour line C) and 20 µM (active) in [1] (tumour line D).
On to `COc1ccc(CN2CCN(C(c3ccc(F)cc3)c3ccc(F)cc3)CC2)c(OC)c1OC`, for which the Potency entry with Es-2, in the assay with HeLa, with Hek293T, in the assay with JEG-3, in the assay on OV90 and in the assay with PA-1 was “inactive” throughout. Besides, the Potency result in the assay with SKOV3, in the assay on Tov-21-G and with Tov112D was “inactive” in each case. Further, in assay [1] (setting [5]), the activity, negative = cell killing was -24.3% (inactive). The Potency is 3.16 µM (active) in [1] (tumour line A) and 11.2 µM (active) in assay [1] (tumour line D).
Regarding `Nc1nc2ncc(CNc3ccc(C(=O)N[C@@H](CCC(=O)O)C(=O)O)cc3)nc2c(=O)[nH]1`, the Potency entry with Es-2, in the assay with HeLa, in the assay with Hek293T, in the assay with JEG-3, in the assay with OV90 and with PA-1 was “inactive” in each case. For the same compound, the Potency entry in the assay on SKOV3, with Tov-21-G and with Tov112D was “inactive” throughout. Also, the activity, negative = cell killing in [1] (setting [2]) was -3.4% (inactive); in assay [1] (setting [3]), 4.54% (inactive); in assay [1] (setting [4]), -10.5% (inactive); in assay [1] (setting [5]), -9.36% (inactive).
With `COc1cccc(OC)c1C(=O)N[C@@H]1C(=O)N2[C@@H]1SC(C)(C)[C@@H]2C(=O)O`, the Potency entry with Es-2, with HeLa, with Hek293T, in the assay on JEG-3, in the assay with OV90 and in the assay on PA-1 was “inactive” throughout. Also, the Potency entry in the assay on SKOV3, in the assay with Tov-21-G and in the assay on Tov112D was “inactive” each time. For the same compound, the activity, negative = cell killing in [1] (setting [2]) is -0.637% (inactive); in assay [1] (setting [3]), -7.13% (inactive); in [1] (setting [4]), -15.4% (inactive); in assay [1] (setting [5]), 14.7% (inactive).
